High-throughput results as filed in PubChem BioAssay.
Only some compounds are listed: those with a hit (about 4% of all), similar ones and a draw of the others.
Peg3 prom inh: inhibitors of Peg3 promoter | inhibition, % at 20 µM | HeLa PEG-Prom luciferase reporter, luminescence, overnight | AID 588405 | 360,000 tested, 1.7% active;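 active means inhibition of at least 50% at 20 µM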
TROY NFkB inh: inhibitors of TROY-dependent NF-kB signaling; Q293 LMP1-TROYcd NF-kB luciferase reporter, 4 h; inhibition, % at 10 µM; 360,000 tested, 0.98% active; AID 1347056;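 active means compounds whose plate-normalised and pattern-corrected inhibition of the luciferase reporter signal at the single screening dose is 50% or more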
TWEAK Fn14 block: TWEAK-Fn14 signaling inhibition | TWEAK-stimulated Fn14 reporter cells, luciferase luminescence, 8 h | inhibition, % at 10 µM | 360,000 tested, 2% active | AID 1159606; in the data active means inhibition above about 50%
HIF-2a inh: HIF-2a inhibition; 786-0 RCC cells HIF-2a reporter, luciferase luminescence, overnight; inhibition, % at 18.8 µM; 360,000 tested, 0.72% active; AID 624352;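 active means inhibition of the luminescence signal of 40% or more relative to plate controls, in a single-dose primary screen at 18.75 µM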
CF NFkB inh: inhibitors of cystic fibrosis induced NF-kB; 360,000 tested, 0.86% active; KKLEB NF-kB-GFP reporter, PAF-induced, GFP fluorescence overnight; inhibition, % at 5 µM;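 active means at least 50% inhibition at 5 µM, scaled per plate between neutral and stimulator controls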;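 further: PAF is a Pseudomonas aeruginosa culture filtrate used as stimulus; plate controls were PAF-stimulated DMSO wells for no effect and unstimulated DMSO wells for full effect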
KKLEB tox: reduces viability of KKLEB cystic fibrosis airway cells | KKLEB CF airway cells viability, ATPlite luminescence, overnight; stronger effect = lower value; cells stimulated with P. aeruginosa culture filtrate | activity change (cytotoxicity), % at 5 µM | 360,000 tested, 0.36% active | AID 602141;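 active means corrected activity change at or below -50% at 5 µM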
Active calls of the source: *; . = not tested or not shown; ! = a repeat was not active.

SMILES	Peg3 prom inh	TROY NFkB inh	TWEAK Fn14 block	HIF-2a inh	CF NFkB inh	KKLEB tox
COc1ccc(NC(=O)c2cc(C3CC3)nc3c2cnn3C(C)C)cc1OC	10	-17	-42	0	-37	19
COC(=O)[C@]12CCCCC=C1N(Cc1cccc3ccccc13)C(=O)[C@H](CC(=O)NCc1ccc(OC)c(OC)c1)C2	.	63*	97*	-20	.	.
Cc1ccc(C)c(Nc2cc(C)nc3ccccc23)c1	20	-1	8	29	5	-7
Nc1nc(Nc2ccc(Cl)cc2)nc2ccccc12	-48	14	80*	-76	8	-55*
Cc1cc(C)n(-c2ccc(C(=O)Nc3ccc4c(c3)OCCO4)cc2)n1	-188	-24	19	-183	13	-5
CCOc1ccc(NC(=O)c2ccccc2NC(=O)c2cccnc2)cc1	13	-19	10	3	-8	9
OCCN1CCN(CCCN2c3ccccc3Sc3ccc(C(F)(F)F)cc32)CC1	61*	8	-15	-4	18	-17
Cc1ccc(Cl)cc1NC(=O)CC(O)(C(F)(F)F)C(F)(F)F	41	54*	31	-43	17	-19
CCNc1nc(NC(C)(C)C)nc(N2CCCCC2)n1	36	-26	-34	8	19	-11
CC1=NCC(C)c2ccccc21 (configuration not stated)	-8	3	8	10	0	-1
O=C(Nc1ccc2oc(-c3cccnc3)nc2c1)c1ccc([N+](=O)[O-])o1	108*	3	21	24	89*	-58*
COc1cccc(C(=O)/C=C/c2ccc(N3CCCCC3)c([N+](=O)[O-])c2)c1	66*	-29	27	-48	25	-34
CN=c1scc(-c2ccccc2F)n1/N=C/c1ccc(O)c(O)c1O	-73	92*	99*	-47	-3	-34
Cc1cc(-c2n[nH]c(=S)n2/N=C/c2ccccc2[N+](=O)[O-])n[nH]1	51*	-5	22	9	0	6
CCCCCCCC[n+]1cccc2c3ccccc3ccc21	54*	54*	83*	-40	38	-27
COc1ccc(/C=N/Nc2nnc(-c3ncc[nH]3)c3ccccc23)cc1	-36	2	-4	-36	-3	-23
CCCC(=O)N1CCCC1(C)C(=O)NCCc1ccccn1 (configuration not stated)	7	9	-6	6	2	2
Cc1cc(NC(=O)/C=C/c2cccc(Cl)c2)n(-c2nc3ccccc3[nH]2)n1	7	-25	34	-71	54*	-56*
Cc1cccc(NC(=S)N/N=C/c2ccc(Cl)c([N+](=O)[O-])c2)c1	62*	-14	-26	-4	-5	-2
Cc1ccc2nc(NC(=S)NC(=O)c3cccs3)sc2c1	-187	54*	43	-181	-16	-9
O=C(NCCCNC(=O)c1c(Cl)cccc1Cl)c1c(Cl)cccc1Cl	14	17	4	11	-9	7
Cc1cc(C)c2c(NC(=O)CCl)nn(C)c2n1	52*	5	10	10	17	-17
O=[N+]([O-])c1ccc(N2CCOCC2)cc1O	10	-8	-12	2	-14	8
CN=c1scc(C)n1/N=C/c1ccc2c(c1)OCO2	-39	-55	53*	-74	0	-24
CCC(=O)NC(c1ccccc1OC)c1ccc2cccnc2c1O (configuration not stated)	47	7	16	13	-9	-2
SMILES	Peg3 prom inh	TROY NFkB inh	TWEAK Fn14 block	HIF-2a inh	CF NFkB inh	KKLEB tox
CCNC(=O)C1CCCN(C(=O)c2ccco2)CC1 (configuration not stated)	-6	-6	11	2	1	10
Cc1cc(N2CCCCC2)n2ncc(-c3ccccc3)c2n1	-86	77*	81*	-87	20	-24
O=Cc1cn(-c2ccccc2)nc1-c1ccc(F)cc1	-89	-48	9	-217	-26	1
CNC(=O)OCc1nc(SSC(C)(C)C)n(C)c1COC(=O)NC	94*	-8	89*	-20	78*	-75*
Cc1cc(C)n(-c2nc(SCCN(C)C)c3c4c(sc3n2)COC(C)(C)C4)n1	54*	10	-39	-29	6	-34
CC(C)NC(=O)C1(C)CCN1C(=O)C(c1ccccc1)c1ccccc1 (configuration not stated)	3	10	14	9	7	9
CC(C)CCNC(=O)CN(C(=O)CCC(=O)Nc1nccs1)c1ccc2c(c1)OCCO2	39	69*	78*	26	5	2
CCCn1c(SCC(=O)N(C)C2CCCCC2)n[nH]c1=O	4	-13	5	-11	9	-4
COc1ccc(Nc2nc(NCc3cccs3)nc3ccsc23)cc1OC	2	32	54*	-50	12	-31
CCn1cc(C(=O)NC(C)C)c(=O)c2cc(F)c(N3CCN(C(=O)c4ccco4)CC3)cc21	43	-6	2	16	4	2
COc1cc(C=C2CCCC(=Cc3ccc(OCC4CO4)c(OC)c3)C2=O)ccc1OCC1CO1 (configuration not stated)	93*	-4	73*	13	86*	-45
O=C(Nc1ccc2c(c1)OCCO2)c1cc2sccc2n1Cc1ccc(F)cc1	-142	7	49	-116	4	3
O=C(N/N=C/c1coc2ccccc2c1=O)c1cc(O)cc(O)c1	1	13	12	21	8	-13
CCOc1ccc(/C=C/C(=O)c2c(O)cc(C)oc2=O)cc1	-154	-55	15	-283	0	1
CC(C)CCNC(=O)C(c1ccc(O)cc1)N(Cc1ccco1)C(=O)CCC(=O)Nc1nccs1 (configuration not stated)	2	-16	17	16	13	-6
O=[N+]([O-])c1ccc(NN=Cc2cccc3ccccc23)nc1	-72	-38	-39	-72	-58	-5
CCOC(=O)c1c(NC(C)=O)sc2c1CCC(C=O)=C2Sc1ccccc1	99*	11	-16	27	-13	-9
CCc1ccc2nc(N(CCCN(C)C)C(=O)c3ccc(S(=O)(=O)N(C)C4CCCCC4)cc3)sc2c1	79*	-22	-30	26	20	-25
